Results published in PubChem BioAssay (NCI).
About 83,000 compounds went through this panel and 20% of them were active in at least one assay; those are over-represented in the sample as a whole.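 Interpretation: 100, growth as untreated; towards 0, rising growth inhibition; 0, no net growth; 0 to -100, cell death. Compounds scoring below 10 were considered active.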 Values without a mark were called inactive. Calls of active or inactive are those of the source.

system: SNB-75 CNS; test: NCI-60 one-dose screen, 48 h (100 = growth as untreated, 0 = no growth, -100 = all killed); conditions: 10 µM unless noted

Going from `Cn1ccnc1C(=O)/C=C/c1ccc(NC(=O)Nc2ccccc2)cc1` to `Cn1ccnc1C(=O)/C=C/c1ccc(NC(=O)Nc2ccc(F)cc2)cc1`, the growth rises from 17.1% to 39.3%.

Compared with `CCOC(=O)c1sc(N)c(C(=O)OCC)c1C`, `COc1ccc(NC2=C(Cl)C(=O)C(C)=C(C)C2=O)cc1OC` is higher in growth: 36% for the first, 126% for the second.

Compared with `CN(C)S(=O)(=O)c1oc(-c2ccccc2)nc1C#N`, `COc1ccc(/C=N/NC(=O)c2[nH]c3ccc(Br)cc3c2-c2ccccc2)o1` is lower in growth: 96.1% for the first, 50.3% for the second.

First: COc1cc(/C=C/C(=O)c2cc(OC)c(OC)c(OC)c2)ccc1OCc1ccccc1
Second: O=C(Nc1nc2ccc(O)cc2s1)c1cccc(C(F)(F)F)c1
The growth of the first is lower: 13% for the first, 118% for the second.

Compared with `O=C(CCN1C(=O)/C(=C/c2ccccc2)SC1=S)N1CCOCC1`, `Clc1ccc(-c2cn3cc(Cc4ccc(Cl)c(Cl)c4)sc3n2)cc1` is lower in growth: 92.1% for the first, 70.7% for the second.

`N#Cc1c(-c2ccc(Cl)cc2)nc(SCc2ccc(F)cc2)nc1N1CCNCC1` was tested, and the growth was 65.3%.

With `O=C1Nc2cc(Cl)ccc2/C1=C\c1ccc(OCc2ccc(Br)cc2F)cc1` the growth was -72.8% (active).
For `NC(=O)c1cc(-c2ccc3ncnc(N4CCc5cc(F)c(Cl)cc54)c3c2)cnc1N`, the growth was -25% (active).
In the case of `Cc1ccc(CNS(=O)(=O)/N=C2\NC(=O)NC2=C(Cl)Cl)cc1`, the growth is reported as -2.97% (active).

system: SNB-19 CNS; test: as above; conditions: 10 µM unless noted

First: Cc1ccc2c(n1)C(=O)C(Cl)=C(Nc1cccc(C(C)C)c1)C2=O
Second: CCCC(=O)NC(c1ccc(N(CC)CC)cc1)c1cc(C)c2cccnc2c1O (stereo not given)
The growth of the first is higher: 71.7% for the first, 25.1% for the second.

Going from `Cn1cc(-c2cc(N)n3nc(-c4cn(C)c5ccc(F)cc45)cc3n2)c2cc(F)ccc21` to `Nc1c(C(=O)Nc2ccc(C(F)(F)F)cc2)sc2nc(-c3cnccn3)cc(-c3cccs3)c12`, the growth rises from 50.1% to 52.2%.

First: Cn1c(SCC(=O)c2cccs2)nc2ccccc2c1=O
Second: CN(C)c1ccc(/C=c2\sc3nc4ccccc4n3c2=O)cc1
The growth of the first is higher: 102% for the first, 99.3% for the second.

Compared with `COC(=O)C1CCCN(S(=O)(=O)/N=C2\NC(=O)NC2=C(Cl)Cl)C1` (stereo not given), `Cc1cc(C(=O)Nc2sc3c(c2C(N)=O)CCC(=O)C3)ccc1OCCN1CCCCC1` is higher in growth: 94.6% for the first, 102% for the second.

Going from `O=C(N/N=C/c1ccc([N+](=O)[O-])s1)c1[nH]c2ccc(Br)cc2c1-c1ccccc1` to `O=C(N/N=C/c1ccc(Br)s1)c1[nH]c2ccc(Br)cc2c1-c1ccccc1`, the growth rises from 27.1% to 31.3%.

Going from `C=C1CC[C@H]2[C@@](C)(CCC3OC(c4ccc(OCc5cn(C6CC(OC(C)=O)C(OC(C)=O)C(COC(C)=O)O6)nn5)cc4)OC[C@]32C)[C@@H]1/C=C/C1=CCOC1=O` (stereo not given in full) to `COc1cc(/C=C/C(=O)c2ccc(C)cc2)ccc1Oc1nc(NCCO)nc(N2CCOCC2)n1`, the growth falls from 88.3% to 44%.

Going from `O=C1c2c(c3c4cccnc4[nH]c3c3ccc4ccccc4c23)C(=O)N1CCO` to `CSc1ccc2c(c1)N(C(=O)/C(C#N)=C/c1c[nH]c3ccccc13)c1ccccc1S2`, the growth falls from 69.9% to 41%.

First: CN(C)c1ccc(/C=C2\Cc3c(F)ccc(Br)c3C2=O)cc1
Second: CCOc1ccc2nc(NC(=O)c3ccc(C(F)(F)F)cc3)sc2c1
The growth of the first is lower: 93.1% for the first, 101% for the second.

Compared with `O=C(CSc1nnc(-c2ccc3nc(-c4ccc(Cl)cc4)[nH]c3c2)o1)Nc1ccc(C(=O)/C=C/c2ccc(Cl)cc2)cc1`, `CC(O)C(NC(=O)C1CCCN1C(=O)CNC(=O)C1CC(=O)NCC(=O)NC(Cc2c[nH]c3ccccc23)C(=O)NC(Cc2ccc(O)cc2)C(=O)NCC(=O)NC(CO)C(=O)NC(CCC(N)=O)C(=O)NC(Cc2c[nH]c3ccccc23)C(=O)N1)C(=O)NCC(=O)NC(CCC(N)=O)C(=O)NC(CCCNC(=N)N)C(=O)NC(CC(=O)O)C(=O)O` (stereo not given) is lower in growth: 99.5% for the first, 96.6% for the second.

With `C#Cc1nc(C2=C(C)C(=N\O)/C(=N/O)C2)cs1` the growth was 95.6%.

In the case of `COc1ccc([C@@H]2c3[nH]c4ccccc4c3CC3C(=O)N(C4CCN(Cc5c(F)cccc5F)CC4)CC(=O)N32)c(OC)c1` (stereo not given in full), the growth is reported as 64.2% [5.26 µM].

`CN1CCN(Cc2ccc(NC(=O)c3cncc(C#Cc4cnc5ccc(N6CCSCC6)nn45)c3)cc2C(F)(F)F)CC1` was tested, and the growth was -12.6% (active).
